# From PubChem BioAssay AID1159580 (chemical genetic matrix, 2015)
# Out of some 5,500 compounds screened, about 2,000 (36%) were called active. Another 18% or so got no clear call; they are omitted. Some of the results follow. Values without a mark were called inactive. Cut-off read from the data, not from the text of the source: active = normalized growth mostly below about 0.91 (no sharp cut-off); inconclusive = no clear call, values can overlap the other calls; inactive = mostly above about 0.92.
# Assay: chemical genetic growth profiling, strain panel (AID 1159580);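 note: tested at 20 µM; growth read once vehicle control cultures reached saturation at 30 °C; 1 = growth at the plate median or of vehicle wells; lower values mean less growth of the strain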
# Details: S. cerevisiae deletion strains, growth OD
compound,measurement,setting,value
COc1cc2occ(-c3ccccc3)c(=O)c2c(OC)c1C,normalized growth,"locus YAL013W, strain DEP1, active compounds read low",0.947
same,normalized growth,"locus YAL021C, strain ccr4, active compounds read low",0.996
same,normalized growth,"locus YAL026C, strain drs2, active compounds read low",0.96
same,normalized growth,"locus YAL030W, strain snc1, active compounds read low",0.967
same,normalized growth,"locus YBL061C, strain skt5, active compounds read low",0.985
same,normalized growth,"locus YBR009C, strain hhf1, active compounds read low",0.978
same,normalized growth,"locus YBR021W, strain FUR4, active compounds read low",0.923
same,normalized growth,"locus YBR023C, strain chs3, active compounds read low",0.966
same,normalized growth,"locus YBR171W, strain sec66, active compounds read low",0.965
same,normalized growth,"locus YBR229C, strain ROT2, active compounds read low",0.959
same,normalized growth,"locus YBR231C, strain swc5, active compounds read low",0.966
same,normalized growth,"locus YBR279W, strain paf1, active compounds read low",0.992
same,normalized growth,"locus YCL011C, strain gbp2, active compounds read low",0.973
same,normalized growth,"locus YCL016C, strain dcc1, active compounds read low",0.968
same,normalized growth,"locus YCL029C, strain bik1, active compounds read low",0.933
same,normalized growth,"locus YCL061C, strain MRC1, active compounds read low",0.973
same,normalized growth,"locus YCL069W, strain vba3, active compounds read low",0.975
same,normalized growth,"locus YCR088W, strain abp1, active compounds read low",0.972
same,normalized growth,"locus YDL005C, strain med2, active compounds read low",1.02
same,normalized growth,"locus YDL035C, strain GPR1, active compounds read low",0.915
same,normalized growth,"locus YDL040C, strain nat1, active compounds read low",0.973
same,normalized growth,"locus YDL074C, strain BRE1, active compounds read low",0.817
same,normalized growth,"locus YDL101C, strain DUN1, active compounds read low",0.953
same,normalized growth,"locus YDL134C, strain PPH21, active compounds read low",0.963
same,normalized growth,"locus YDL185W, strain tfp1, active compounds read low",0.945
same,normalized growth,"locus YDL192W, strain arf1, active compounds read low",0.903 (active)
same,normalized growth,"locus YDR001C, strain nth1, active compounds read low",0.967
same,normalized growth,"locus YDR069C, strain doa4, active compounds read low",0.995
same,normalized growth,"locus YDR101C, strain arx1, active compounds read low",0.934
same,normalized growth,"locus YDR137W, strain rgp1, active compounds read low",0.765 (active)
same,normalized growth,"locus YDR150W, strain NUM1, active compounds read low",0.963
same,normalized growth,"locus YDR159W, strain sac3, active compounds read low",0.98
same,normalized growth,"locus YDR162C, strain NBP2, active compounds read low",0.875
same,normalized growth,"locus YDR195W, strain ref2",1.1
same,normalized growth,"locus YDR297W, strain sur2, active compounds read low",0.974
same,normalized growth,"locus YDR318W, strain mcm21, active compounds read low",0.891 (active)
same,normalized growth,"locus YDR334W, strain swr1, active compounds read low",0.968
same,normalized growth,"locus YDR335W, strain msn5, active compounds read low",0.991
same,normalized growth,"locus YDR388W, active compounds read low",0.935
same,normalized growth,"locus YDR392W, strain spt3, active compounds read low",0.707 (active)
same,normalized growth,"locus YDR502C, strain sam2, active compounds read low",0.919 (active)
same,normalized growth,"locus YEL003W, strain gim4, active compounds read low",0.978
same,normalized growth,"locus YEL037C, strain rad23, active compounds read low",0.977
same,normalized growth,"locus YEL061C, strain CIN8 (second series), active compounds read low",0.978
same,normalized growth,"locus YEL061C, strain CIN8, active compounds read low",0.968
same,normalized growth,"locus YER015W, strain faa2, active compounds read low",0.981
same,normalized growth,"locus YER016W, strain bim1, active compounds read low",0.97
same,normalized growth,"locus YER110C, active compounds read low",0.938
same,normalized growth,"locus YER111C, strain swi4, active compounds read low",1
same,normalized growth,"locus YER155C, strain BEM2 (second series), active compounds read low",0.886
same,normalized growth,"locus YER155C, strain BEM2, active compounds read low",0.961
same,normalized growth,"locus YER167W, strain BCK2, active compounds read low",0.881 (active)
same,normalized growth,"locus YFR010W, strain ubp6, active compounds read low",0.991
same,normalized growth,"locus YGL078C, strain dbp3, active compounds read low",0.975
same,normalized growth,"locus YGL086W, strain mad1, active compounds read low",0.901 (active)
same,normalized growth,"locus YGL167C, strain pmr1, active compounds read low",0.965
same,normalized growth,"locus YGL173C, strain kem1, active compounds read low",0.983
same,normalized growth,"locus YGL227W, strain vid30, active compounds read low",0.989
same,normalized growth,"locus YGL240W, strain doc1, active compounds read low",0.944
same,normalized growth,"locus YGL248W, strain PDE1, active compounds read low",0.961
same,normalized growth,"locus YGL253W, strain hxk2, active compounds read low",0.971
same,normalized growth,"locus YGR078C, strain PAC10, active compounds read low",0.932
same,normalized growth,"locus YGR135W, strain pre9, active compounds read low",0.918
same,normalized growth,"locus YGR229C, strain SMI1, active compounds read low",0.813
same,normalized growth,"locus YGR252W, strain gcn5, active compounds read low",0.707 (active)
same,normalized growth,"locus YHR013C, strain ard1, active compounds read low",0.976
same,normalized growth,"locus YHR027C, strain rpn1, active compounds read low",0.989
same,normalized growth,"locus YHR030C, strain SLT2, active compounds read low",0.948
same,normalized growth,"locus YHR079C, strain IRE1 (second series), active compounds read low",0.911 (active)
same,normalized growth,"locus YHR094C, strain hxt1, active compounds read low",0.956
same,normalized growth,"locus YHR129C, strain ARP1, active compounds read low",0.949
same,normalized growth,"locus YHR142W, strain chs7, active compounds read low",0.917
same,normalized growth,"locus YHR200W, strain rpn10, active compounds read low",0.905 (active)
same,normalized growth,"locus YIL066C, strain RNR3, active compounds read low",0.874
same,normalized growth,"locus YIL073C, strain SPO22, active compounds read low",0.818
same,normalized growth,"locus YIL125W, strain kgd1, active compounds read low",0.955
same,normalized growth,"locus YIR030C, strain dcg1, active compounds read low",0.937
same,normalized growth,"locus YJL092W, strain hpr5, active compounds read low",0.977
same,normalized growth,"locus YJL095W, strain BCK1 (second series), active compounds read low",0.975
same,normalized growth,"locus YJL095W, strain BCK1, active compounds read low",0.847
same,normalized growth,"locus YJL115W, strain asf1, active compounds read low",0.998
same,normalized growth,"locus YJL129C, strain trk1, active compounds read low",0.891
same,normalized growth,"locus YJL134W, strain LCB3, active compounds read low",0.965
same,normalized growth,"locus YJL154C, strain vps35, active compounds read low",0.99
same,normalized growth,"locus YJL164C, strain tpk1, active compounds read low",0.937
same,normalized growth,"locus YJL166W, strain qcr8, active compounds read low",0.975
same,normalized growth,"locus YJL168C, strain set2, active compounds read low",0.946
same,normalized growth,"locus YJL187C, strain SWE1 (second series), active compounds read low",0.934
same,normalized growth,"locus YJL187C, strain SWE1, active compounds read low",0.976
